HepG2 viability – HepG2 cytotoxicity, counter-screen for TGF-b inhibitors | HepG2 CAGA-GFP viability, ATP luminescence, 18 h | hit rate 0.76% among 410,000 | Potency, µM (doses to about 46.1 µM), for inactives: at the top dose activity change, negative = cytotoxicity, actives largely listed as cytotoxic; also: potency is read from the fitted curve at half-maximal effect
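CellTiter-Glo luminescence gave cytotoxicity after 18 hours at 37 degrees C. The cells were HepG2 CAGA-GFP in 1% FBS DMEM, stimulated with 500 pg/mL TGF-beta after compound addition. %Activity was normalised to no-cell wells (complete cell-killing) and DMSO (no toxicity), and curves were fitted and classified.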
uPA generation – blocks generation of uPA at the cell surface; hit rate 0.31% among 330,000; Potency, µM (top dose mostly 38.3 µM), inactives show at the highest dose activity change, negative = inhibition, actives largely listed as inhibitors; cell surface uPA generation assay, qHTS; AID 540303; active = well fitted inhibition curve with a large enough effect; inconclusive = small, poorly fitted or top-dose-only effect; inactive = no such curve, though single readings can be large or run the other way; tested in mouse RAW 264.7 cells; also: potency is read from the fitted curve at half-maximal effect; % is scaled to controls: 0 for no effect and ±100 for the full control effect; nearly all actives have a fitted effect of over 55% in size
S2 tox – cell viability loss in ATXN counter-screen; S2 cells (HEK-293 line with an ATXN2-luciferase reporter) viability, CellTiter-Fluor protease fluorescence, 24 h; Potency, µM (top dose mostly 56.7 µM), actives largely listed as cytotoxic; hit rate 0.49% among 400,000; AID 651635; also: potency is read from the fitted curve at half-maximal effect; nearly all actives have a fitted effect of over 40% in size
TGFb inhibitor – inhibitors of TGF-b signaling | AID 588855 | hit rate 1.2% among 410,000 | Potency, µM (highest dose often 46.1 µM), inactives show top-dose activity, negative = inhibition, usual class: inhibitors | HepG2 CAGA-GFP TGF-b/SMAD3 reporter, GFP fluorescence, 18 h; TGF-beta stimulated, 500 pg/mL final; also: potency is read from the fitted curve at half-maximal effect; % is scaled to controls: 0 for no effect and ±100 for the full control effect; nearly all actives have a fitted effect of over 65% in size
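Using HEPG2 CAGA-GFP reporter cells at 1000 cells/well, we pinned test compounds, stimulated with recombinant TGF-beta (500 pg/mL final) and measured total well GFP after 18 h.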
ATXN2 expr inh – reduces ATXN2 reporter expression in HEK-293 cells; HEK-293 ATXN2-luciferase reporter, luminescence, 24 h; Potency, µM (highest dose often 57 µM), without a hit: at the highest dose activity change, negative = inhibition, actives largely listed as inhibitors; hit rate 0.72% among 360,000; AID 1745845; also: potency is read from the fitted curve at half-maximal effect; % is scaled to controls: 0 for no effect and ±100 for the full control effect; nearly all actives have a fitted effect of over 55% in size
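ATXN2-luciferase reporter cells (luciferase flanked by upstream and downstream ATXN2 gene portions) were treated 24 h at 37 °C with compounds at up to 57 uM. SteadyGlo luminescence gave expression; GF-AFC fluorescence gave viability.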
Giardia kill – Giardia lamblia killing | AID 540267 | activity change, % at 7.66 µM, hits read low | hit rate 0.15% among 340,000 | Giardia lamblia trophozoite viability; in the data active = activity change below about -80%; inconclusive = between about -30% and that limit;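 also: parasites exposed to compound for two days anaerobically before the ATP read; % is scaled to controls: 0 for no effect and ±100 for the full control effect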
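Giardia lamblia trophozoites (100 cells/well) were incubated with compounds for 48 h at 37 deg C under anaerobic conditions. Viability was read as ATP content by one-step luminescence after 15-30 min at room temperature.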
Numbers without * were called inactive; i = inactive; ? = inconclusive; nt = not tested or not shown. The list is not random: actives were taken first. Their share in the collection is about 2.6%. Unless noted, calls follow the shape of the dose curve; as a rule, active = well fitted curve in the direction sought with a large enough effect; inconclusive = small, poorly fitted or top-dose-only effect, or another doubt; inactive = no such curve, though single readings can be large; an effect the other way counts as inactive or inconclusive.

SMILES	HepG2 viability	uPA generation	S2 tox	TGFb inhibitor	ATXN2 expr inh	Giardia kill
COc1ccc(OC)c(/C=C/c2sc3ccccc3[n+]2C)c1	2%	nt	nt	-2%	nt	nt
COC(=O)C1CCN(c2nc(CN(C)C3CCOC3)nc3cc(OC)c(OC)cc23)CC1 (stereo not given)	nt	nt	i	nt	nt	nt
CCN1/C(=C/c2ccc3ccccc3[n+]2CC)C=Cc2ccccc21	10µM*	-17%	10µM*	1.8µM*	3.2µM*	-14
CCOc1ccccc1NC(=O)c1c(NCc2cccs2)sc2c1CCCCC2	-48%	nt	?	18µM*	?	nt
CC(C)N(c1ccccc1)c1ccc(NC(=O)CCl)cc1	-119%	?	27µM*	?	?	16
COc1cc(CN2CCCC(c3nc(-c4ccncc4)ncc3-c3ccccc3)C2)ccc1O (stereo not given)	nt	nt	i	nt	nt	nt
Cc1cc(C)nc(Sc2ccc([N+](=O)[O-])cc2[N+](=O)[O-])n1	-22%	-10%	i	?	?	12
COc1ccc(-c2c(C)nc3c(-c4ccccn4)cnn3c2N)cc1	-37%	-14%	i	11µM*	48%	-21
CCCn1ncc(CN2CCC(C(=O)Nc3cccc(-c4cccc(F)c4)c3)CC2)c1C	18µM*	2%	i	?	?	17
O=C(Nc1nc(-c2ccccn2)cs1)c1ccc2c(c1)OCCO2	-29%	2.5µM*	?	-24%	-11%	-28
Cc1c(CN2CCOc3c(cc(-c4ncc(C(F)(F)F)cc4Cl)cc3OCC3CCCO3)C2)cnn1C (stereo not given)	nt	nt	i	nt	nt	nt
COc1cc(N)c(N)cc1OC	7%	nt	nt	-10%	nt	nt
Cc1cccc(OCC(=O)NCC(=O)N/N=C/c2cc(Br)cc(Br)c2O)c1	-15%	4%	i	-4%	14µM*	-2
O=C(COc1ccccc1C(=O)Nc1cccnc1)Nc1ccc(Br)cc1	4%	nt	nt	3%	nt	nt
O=C(C[N+]12CN3CN(CN(C3)C1)C2)c1ccc(O)c(O)c1	-21%	nt	nt	9%	nt	nt
O=[N+]([O-])c1c(Nc2ccccc2O)ccc2nonc12	2%	2%	?	-20%	-16%	-1
O=C(/C=C\c1ccco1)Oc1cccc2cccnc12	-74%	-1%	i	3.2µM*	nt	-2
NS(=O)(=O)c1ccc(N2N=C(c3ccc(Br)cc3)CC2c2ccc(F)cc2)cc1 (stereo not given)	20µM*	-12%	nt	?	?	-3
CCC(C)[C@H](N)C(=O)N[C@H]1CCC2C3CC=C4C[C@@H](O)CC[C@]4(C)C3CC[C@@]21C (stereo not given in full)	16µM*	nt	?	?	nt	nt
CC(=O)c1cc2c(s1)-c1cc(F)ccc1OC2	-44%	2%	nt	7.1µM*	?	8
CC(CNCCCn1ccc(NC(=O)OCc2ccccc2)nc1=O)c1ccccc1 (stereo not given)	-6%	17%	i	-6%	-25%	-21
CCc1nc2ccc(C(=O)Nc3cc(-c4ccccc4)ccc3OC)cn2c1N(CC)Cc1cccc(Br)c1	-20%	nt	?	-9%	4%	nt
O=C(NCc1ccco1)NC(=O)c1csc([N+](=O)[O-])c1	4%	-1%	i	5%	-2%	-82*
N#C/C(=C\C=C\c1ccccc1[N+](=O)[O-])C(=O)NCc1ccccc1	-130%	-5%	?	13µM*	28µM*	-7

High-throughput results from PubChem BioAssay.
